Screens (PubChem)
T cruzi growth-1 = inhibitors of T. cruzi proliferation | T. cruzi beta-gal in NIH3T3, GalScreen luminescence, 90 h | inhibition, % at 8.34 µM | hit rate 5.9% among 77,000;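 active = mean inhibition above about 93%, with at least 55% of replicates each passing it, limit read from the data, passing the limit was not always enough; inconclusive = only one of those two conditions holds; inactive = neither condition holds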
C diff growth = C. difficile growth inhibition. Clostridium difficile clinical isolate growth, OD600, 24 h; stronger effect = lower value. growth activity, negative = inhibition, % at 16 µg/mL (by protocol). hit rate 0.25% among 86,000. AID 1259249;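 active = mean growth activity at or below -80% and every replicate also at or below -80%; inconclusive = mean at or below -80% but some replicate above -80%; inactive = mean growth activity above -80%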
T cruzi growth-2 = blocks T. cruzi growth in NIH3T3 host cells; shares compounds with T cruzi growth-1; T. cruzi beta-gal in NIH3T3, GalScreen luminescence, 90 h; inhibition, % at 8.35 µM; hit rate 72% among 5,600; AID 651739;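 active = mean replicate inhibition above about 95% and at least 55% of replicates individually reaching it, limit read from the data; inconclusive = only one of the two criteria is met; inactive = neither criterion is met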
T cruzi growth-3 = blocks T. cruzi growth in NIH3T3 host cells | shares compounds with T cruzi growth-1 | T. cruzi beta-gal in NIH3T3, GalScreen luminescence, 90 h | inhibition, % at 2.09 µM | hit rate 21% among 5,600 | AID 651740;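 active = mean inhibition above about 95%, with at least 55% of replicates also reaching it, limit read from the data; inconclusive = meets just one of the two conditions; inactive = meets neither condition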
3T3 cytotox = kills mouse NIH/3T3 fibroblasts. AID 651742. NIH/3T3 viability, CellTiter-Glo ATP luminescence, 90 h. cytotoxicity (signal decrease), % at 8.35 µM. hit rate 14% among 5,600. shares compounds with T cruzi growth-1;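 active = mean signal decrease across replicates above about 35% based on untreated-well scatter, with enough replicates individually passing, limit read from the data; inconclusive = no rule stated though some were filed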
3T3 cytotox 2 = NIH/3T3 (mouse) viability loss; shares compounds with T cruzi growth-1; hit rate 56% among 5,600; inhibition, % at 24.9 µM; NIH/3T3 viability, CellTiter-Glo ATP luminescence, 90 h;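 active = mean loss of cell viability signal at or above a set limit, and enough replicates individually reaching it; inconclusive = meets only the mean limit or only the replicate share; inactive = meets neither condition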
A number is an active result; 0 = inactive; ? = inconclusive; - = no result given; ! = not confirmed by another sample. This excerpt belongs to a sample that is enriched for hits.

SMILES	T cruzi growth-1	C diff growth	T cruzi growth-2	T cruzi growth-3	3T3 cytotox	3T3 cytotox 2
CO[C@H]1CN(C)C(=O)c2ccc(NC(=O)C3CCOCC3)cc2OC[C@@H](C)N(C)C[C@H]1C	0	0	-	-	-	-
Cc1noc(C)c1NC(=O)N(C)C[C@@H]1OCCCC[C@H](C)Oc2ccc(NC(=O)Cc3ccccc3)cc2C(=O)N([C@@H](C)CO)C[C@H]1C	0	0	-	-	-	-
COc1ccc(C#Cc2cnc3c(c2)C(=O)N([C@H](C)CO)C[C@H](C)[C@H](CN(C)C(=O)Nc2cccc(OC)c2)O3)cc1	0	0	-	-	-	-
COC(=O)C1=C/c2ccccc2C(C2CC2)N(Cc2ccc(OC)cc2)/C=C\1C(=O)OC (stereo not given)	-	0	-	-	-	-
C[C@@H]1CN([C@@H](C)CO)C(=O)c2cc(NC(=O)c3ccccc3)ccc2O[C@@H](C)CCCCO[C@H]1CN(C)Cc1ccccc1	102	0	98	0	0	61
COC(=O)C[C@@H]1C[C@@H]2c3cc(NC(=O)NC4CCCC4)ccc3O[C@@H]2[C@H](CO)O1	0	-	-	-	-	-
CCCC#Cc1ccc([C@H]2[C@@H](CO)N(C(=O)C3CCOCC3)[C@H]2C#N)cc1	0	0	-	-	-	-
O=C(Nc1ccc(F)cc1)N1CCCCN2[C@H](CO)[C@H](c3ccc(C#Cc4ccccc4)cc3)[C@@H]2C1	0	0	-	-	-	-
CN(C)CC(=O)Nc1ccc2c(c1)[C@H]1C[C@H](CC(=O)NCc3cccc(F)c3)O[C@H](CO)[C@H]1O2	0	0	-	-	-	-
CC(=O)N(C)C[C@@H]1Oc2cc(C#CCC3CCCC3)ccc2S(=O)(=O)N([C@@H](C)CO)C[C@@H]1C	0	0	-	-	-	-
C[C@@H]1CN([C@H](C)CO)C(=O)c2cc(NC(=O)Nc3cccc4ccccc34)ccc2O[C@@H]1CN(C)S(=O)(=O)c1ccc(Cl)cc1	98	0	107	0	0	49
C[C@@H]1CCCCO[C@@H](CN(C)Cc2ccncc2)[C@@H](C)CN([C@H](C)CO)C(=O)c2cc(NC(=O)C3CCCCC3)ccc2O1	0	0	-	-	-	-
C[C@H]1CN([C@@H](C)CO)C(=O)c2c(c3ccccc3n2C)-c2ccccc2CO[C@H]1CN(C)S(=O)(=O)c1ccccc1C#N	106.7	0	0	0	?	85.4
C[C@@H]1CN([C@H](C)CO)C(=O)c2cc(NS(=O)(=O)c3ccc(Cl)cc3)ccc2O[C@@H](C)CCCCO[C@H]1CN(C)C(=O)Nc1ccccc1	?	0	101	0	0	0
C[C@@H]1CN([C@@H](C)CO)S(=O)(=O)c2ccc(C3=CCCC3)cc2O[C@H]1CN(C)CC1CC1	0	0	-	-	-	-
O=C(C[C@@H]1CC[C@H](NC(=O)c2ccccc2)[C@@H](CO)O1)NCCc1ccncc1	-	0	-	-	-	-
C[C@@H]1CN([C@H](C)CO)C(=O)c2cc(NC(=O)c3ccccc3)ccc2O[C@@H](C)CCCCO[C@H]1CN(C)Cc1ccncc1	0	0	-	-	-	-
O=C(C[C@H]1CC[C@@H](NC(=O)NC2CCCCC2)[C@H](CO)O1)NCc1ccccc1	0	0	-	-	-	-
C/C=C/c1ccc2c(c1)O[C@H](CN(C)CC1CC1)[C@H](C)CN([C@H](C)CO)S2(=O)=O	0	0	-	-	-	-
C[C@@H]1CN([C@@H](C)CO)C(=O)Cc2cc(N(C)C)ccc2O[C@H]1CN(C)Cc1ccc(Cl)c(Cl)c1	107.0	0	109.8	0	0	107.2
COc1cccc(CNC(=O)C[C@H]2CC[C@H](NC(=O)C3CCC3)[C@@H](CO)O2)c1	0	0	-	-	-	-
C[C@@H]1CCCCO[C@H](CN(C)Cc2ccc3c(c2)OCO3)[C@@H](C)CN([C@@H](C)CO)C(=O)c2cc(NC(=O)Nc3ccc(F)cc3)ccc2O1	105	0	102	104	0	105
C[C@@H]1CCCCO[C@H](CN(C)CC2CCCCC2)[C@@H](C)CN([C@H](C)CO)C(=O)c2cc(NC(=O)Nc3ccccc3)ccc2O1	109.2	0	111.5	0	0	94.6
Cc1ccc(S(=O)(=O)Nc2ccc3c(c2)C(=O)N([C@@H](C)CO)C[C@@H](C)[C@@H](CN(C)S(=O)(=O)c2ccc(C)cc2)OCCCC[C@@H](C)O3)cc1	0	-	-	-	-	-
C[C@@H]1CN([C@H](C)CO)C(=O)c2cc(NC(=O)Nc3cccc4ccccc34)ccc2O[C@@H](C)CCCCO[C@@H]1CN(C)S(=O)(=O)c1ccc(Cl)cc1	0	0	-	-	-	-
SMILES	T cruzi growth-1	C diff growth	T cruzi growth-2	T cruzi growth-3	3T3 cytotox	3T3 cytotox 2
C[C@@H]1CCCCO[C@@H](CN(C)S(=O)(=O)c2ccccc2)[C@H](C)CN([C@H](C)CO)C(=O)c2cc(NC(=O)Nc3ccc(C(F)(F)F)cc3)ccc2O1	0	0	-	-	-	-
COc1ccc(CN(C)C[C@H]2OCCCC[C@@H](C)Oc3ccc(NC(=O)C4CCCCC4)cc3C(=O)N([C@H](C)CO)C[C@H]2C)cc1	104	-	102	0	0	96
O=C(C[C@@H]1CC[C@@H]2[C@H](COC[C@@H](O)CN2S(=O)(=O)c2ccc(F)cc2)O1)NCCN1CCCCC1	0	-	-	-	-	-
Cc1ccc(S(=O)(=O)N(C)C[C@@H]2OCCCC[C@H](C)Oc3ccc(NS(=O)(=O)c4cccs4)cc3C(=O)N([C@@H](C)CO)C[C@H]2C)cc1	106	-	?	0	0	0
C[C@H](CO)N1C[C@H](C)[C@@H](CN(C)Cc2cccc(F)c2)Oc2cc(-c3ccccc3)ccc2S1(=O)=O	106.8	0	0	0	43.4	100.6
O=S(=O)(c1ccccc1)N1C[C@@H]2[C@H](c3ccccc31)[C@H](CO)N2Cc1ccc(F)cc1	0	0	-	-	-	-
C[C@H](O)C#Cc1ccc2c(c1)O[C@H](CN(C)Cc1ccc(-c3ccccc3)cc1)[C@H](C)CN([C@@H](C)CO)S2(=O)=O	109	0	99	101	47	104
CO[C@@H]1CN(C)C(=O)c2ccc(NC(=O)c3cccc(F)c3)cc2OC[C@@H](C)NC[C@@H]1C	0	0	-	-	-	-
CCCNC(=O)Nc1ccc2c(c1)C(=O)N(C)C[C@@H](OC)[C@H](C)CN(C(=O)C1CCOCC1)[C@H](C)CO2	0	-	-	-	-	-
C[C@H](CO)N1C[C@H](C)[C@@H](CN(C)S(C)(=O)=O)Oc2cc(C#Cc3ccc(F)cc3)ccc2S1(=O)=O	106.4	0	109.0	0	0	52.0
Cc1ccc(S(=O)(=O)N(C)C[C@@H]2OCCCC[C@@H](C)Oc3ccc(NC(=O)Nc4ccc(F)cc4)cc3C(=O)N([C@H](C)CO)C[C@H]2C)cc1	114	-	109	109	0	0
O=C(C1CCC1)N1C[C@@H]2N[C@H](C1)C2c1ccc(/C=C/c2ccccc2)cc1 (stereo not given in full)	-	0	-	-	-	-
CN(C)CC(=O)N[C@@H]1CC[C@@H](CC(=O)NCCN2CCCCC2)O[C@H]1CO	0	0	-	-	-	-
C[C@H]1CN([C@@H](C)CO)C(=O)CCCn2cc(nn2)CO[C@@H]1CN(C)C(=O)Cc1ccccc1	131.5!	0	0	0	0	0
